# Over roughly 33,000 sequences, “E-score (-0.5 to 0.5)” has its median near -0.035; the highest 2% begin near 0.35. This excerpt belongs to a sample that is enriched for the highest values.
# Biological target: T1, Pdr3 (UniProt P33200)
# T1 sequence: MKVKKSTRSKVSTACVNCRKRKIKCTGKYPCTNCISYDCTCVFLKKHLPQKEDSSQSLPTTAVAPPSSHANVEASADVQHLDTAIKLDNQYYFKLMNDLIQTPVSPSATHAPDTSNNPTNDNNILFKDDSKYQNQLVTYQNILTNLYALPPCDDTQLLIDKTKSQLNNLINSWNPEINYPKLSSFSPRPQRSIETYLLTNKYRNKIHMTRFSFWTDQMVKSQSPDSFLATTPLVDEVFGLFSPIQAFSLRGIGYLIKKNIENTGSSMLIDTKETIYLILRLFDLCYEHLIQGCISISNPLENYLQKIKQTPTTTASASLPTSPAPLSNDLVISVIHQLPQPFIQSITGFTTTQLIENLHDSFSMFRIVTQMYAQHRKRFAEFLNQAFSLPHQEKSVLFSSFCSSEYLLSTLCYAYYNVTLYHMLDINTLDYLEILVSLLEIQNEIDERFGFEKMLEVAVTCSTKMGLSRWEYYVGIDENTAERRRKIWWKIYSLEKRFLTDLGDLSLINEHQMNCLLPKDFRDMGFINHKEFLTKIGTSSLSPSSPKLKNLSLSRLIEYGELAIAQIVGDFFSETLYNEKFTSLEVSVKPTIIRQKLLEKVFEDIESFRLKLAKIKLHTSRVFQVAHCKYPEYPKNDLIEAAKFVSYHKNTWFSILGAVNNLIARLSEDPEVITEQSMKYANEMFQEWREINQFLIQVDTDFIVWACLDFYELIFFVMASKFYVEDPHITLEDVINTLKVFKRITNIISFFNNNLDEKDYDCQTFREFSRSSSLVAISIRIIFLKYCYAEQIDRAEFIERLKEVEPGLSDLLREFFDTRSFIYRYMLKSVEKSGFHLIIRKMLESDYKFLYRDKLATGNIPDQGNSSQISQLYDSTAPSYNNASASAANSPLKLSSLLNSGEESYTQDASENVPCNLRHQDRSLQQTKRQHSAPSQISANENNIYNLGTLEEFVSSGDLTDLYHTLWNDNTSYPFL
# Assay: PBM E-score (8-mer binding enrichment) (E-score (-0.5 to 0.5)); higher = stronger / more preferred TF binding
# Conditions: protein concentration: 200 nM; construct: GST-full length
# Outline: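 PURExpress in vitro transcription/translation supplied GST-tagged yeast transcription factors, either full-length or DNA-binding domain. Applied at about 100-200 nM to universal all-10-mer Agilent arrays double-stranded by primer extension, the bound protein was detected with fluorescent anti-GST. E-scores, modified Wilcoxon-Mann-Whitney statistics, were given by the Universal PBM Analysis Suite to ungapped eight-base words pooled with their reverse complements after masliner normalisation.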
row,Sequence,PBM E-score
1,ATCGGGAA,0.279
2,CCATCCCG,0.31
3,GATACGGC,0.014
4,ACGCGCGC,0.238
5,CCGGACTC,0.363
6,GGGAAGCA,-0.0013
7,CCGTGGAA,0.437
8,CCTTGACA,-0.209
9,AGGCGGAA,0.35
10,CAAATGCG,0.0429
11,ACGATCCG,0.368
12,CGGCATTA,0.357
13,AAGAGCAG,-0.0681
14,CTACGGAC,0.0596
15,GGATCGAA,0.133
16,GGGAATTA,0.118
17,ATGTTTAC,-0.0373
18,ATACAGAG,-0.223
19,CTCGGAAC,0.474
20,CCTCCGCA,0.00168
21,GTCCGCAC,0.215
22,AGGCAGGG,-0.153
23,CTCACCAG,-0.147
24,CTTCACAC,-0.201

row,Sequence,PBM E-score
1,GCGGCTTA,-0.0127
2,ATCCCGGC,0.419
3,GCGGATGA,0.303
4,CCCCGGTA,0.122
5,GTTCCGAA,0.471
6,GTCCGAAA,0.264
7,CACCGACC,0.0698
8,CGCGGCGA,0.374
9,ATGAATAC,-0.0134
10,GGCGCCTA,-0.0415
11,CGGATTCC,0.454
12,CCCAGATC,-0.145
13,AATCGGAA,0.445
14,CGTTCCTA,-0.0878
15,CTTGGGCC,-0.0633
16,ACGGTGCC,0.0198
17,ACGGAAGT,0.393
18,ACACCACT,0.108
19,AGTTGGTA,-0.111
20,AATCGACG,0.058
21,GTCCGGGA,0.353
22,CCGCCCGG,0.407
23,CGTGCGCA,-0.111
24,ACGGACTC,0.205

row,Sequence,PBM E-score
1,AGCCGCGC,0.236
2,AGTTCTAA,0.00941
3,AAAATGAG,-0.188
4,GATACGAA,0.033
5,CACTCCTA,-0.112
6,GACAAGGA,-0.0759
7,TGGAAACA,-0.184
8,ATGGAAGA,-0.243
9,GACTAGAA,-0.203
10,GCCGTGAC,0.133
11,ATAAGCTC,0.042
12,ATTCACCG,0.254
13,AGAATACT,-0.121
14,TGCGGGAA,0.313
15,GGATAAAC,0.195
16,CGTTGCCC,0.101
17,ATGGTCCC,-0.0703
18,CCGCGCGC,0.332
19,CGTCGGAC,0.252
20,AACGGATT,0.334
21,GGGAAAAA,0.176
22,GCCGGCGA,0.36
23,ACGCCCCG,0.181
24,GTTTTAGA,-0.0726

row,Sequence,PBM E-score
1,CATGCCGC,0.345
2,CGGAAGAC,0.393
3,CAGACCCG,0.279
4,AGCCGGAC,0.345
5,CCCGGGCA,0.375
6,ATCCGGCC,0.403
7,GAACCGGC,0.247
8,GCCACGTA,-0.208
9,ACAATAGT,-0.0518
10,CCCGGGGC,0.338
11,AGCCGCGA,0.187
12,AACGCATC,-0.139
13,ATCGGAAG,0.359
14,GGCGGACA,0.185
15,AACGGAGG,0.185
16,ACTTGCTG,-0.278
17,ATGCGCGG,0.355
18,AACCCGGT,0.258
19,CCTCGAAA,-0.114
20,CCTGGAAG,-0.203
21,CTCGCAAA,-0.131
22,AACTGCGC,-0.146
23,CGCCGGCC,0.32
24,AGGGAACC,-0.00025

row,Sequence,PBM E-score
1,GACCCGGC,0.294
2,GCTACGAC,0.0127
3,CTTATCCA,-0.00809
4,AGTCCGCA,0.203
5,ATTTTCTA,-0.183
6,CGCCCGAA,0.117
7,AAACTTAG,-0.216
8,CGTTCGGC,0.171
9,CCCGGCAG,0.303
10,ATTCCGAA,0.436
11,ACCGGCGC,0.228
12,AGGATTCC,0.223
13,CTGAAGCA,-0.199
14,ATGTTCCG,0.48
15,TGTCGTAA,-0.113
16,ATTCCGAC,0.413
17,CCCGGCCG,0.357
18,CTCGCCCA,-0.0292
19,GTTCCTCA,0.0277
20,CTGGTTCC,0.264
21,GGAACTCC,0.366
